BoNT A protease: inhibitors of Botulinum neurotoxin A light chain protease. multiplex microsphere protease substrate cleavage, flow cytometry. inhibition, % at 10 µM. 360,000 compounds, 0.17% hits
MazEF act: MazEF (E. coli) toxin RNase activation | P0AE70 | FAM/BHQ RNA-DNA oligo cleavage fluorescence, 5 h | activation, % at 20 µM | 350,000 compounds, 0.32% hits; in the data active means activation above about 50%
Target sequence (P0AE70 whole entry, looked up): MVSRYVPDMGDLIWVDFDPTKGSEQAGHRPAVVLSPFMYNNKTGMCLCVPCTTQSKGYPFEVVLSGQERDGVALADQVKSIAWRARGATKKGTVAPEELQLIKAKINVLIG
Bead autofluor: compound fluorescence in toxin protease inhibitor counterscreen | fluorescence intensity (concentration not given with the values) | compound autofluorescence counterscreen, microsphere flow cytometry; active compounds read high | AID 624483 | 360,000 compounds, 3.1% hits; in the data active means fluorescence intensity above about 16000; inconclusive means no clear call, values can overlap the other calls
Anthrax LF prot: anthrax lethal factor protease inhibition | 360,000 compounds, 0.12% hits | inhibition, % at 10 µM | multiplex microsphere protease cleavage assay, LF
BoNT-F LC inh: BoNT F light chain protease inhibition. Multiplex microsphere protease cleavage assay, flow cytometry. inhibition, % at 10 µM. 360,000 compounds, 0.22% hits. AID 588497; in the data active means inhibition above about 35%, passing the limit was not always enough; inconclusive means no clear call, values can overlap the other calls
BH1578 lux ind: inducers of Vibrio cholerae quorum light production without autoinducers | V. cholerae BH1578 lux reporter, luminescence, 6 h | activation, % at 18.7 µM | 350,000 compounds, 0.16% hits | AID 588436; in the data active means activation mostly above about 9.7%, no sharp cut-off; inconclusive means no clear call, values can overlap the other calls; inactive means mostly below about 3.7%
Of the large screens only hits and unclear results are named; the others gave an inactive call; ! = repeats disagree. In the library only some 3.9% were active in any assay of this set; here they are far more common. Unless noted, no stated cut-off is given here; in the data, active means inhibition above about 30%; inconclusive means no clear call, values can overlap the other calls; inactive means below that.

Cc1ccc(SC(=O)c2c(C)noc2-c2cc(C)on2)cc1	BoNT-F LC inh inconclusive
CCNC(=O)c1oc2c(c1C)C(=O)CC(C)(C)C2	Bead autofluor 20892
COc1ccc(N2C(=O)C3C4C=CC(CC4)C3C2=O)c([N+](=O)[O-])c1 (centres undefined)	none
O=C(NCCCN1CCOCC1)c1ccc(CSc2ccc(Cl)cc2)cc1	none
O=S1(=O)CC(N2CCCCC2)CN1Cc1cn(Cc2ccc(F)cc2)nn1 (centres undefined)	none (no result: MazEF act, BH1578 lux ind)
O=C(NCc1n[nH]c(=S)n1-c1ccccc1)c1ccco1	Bead autofluor 19724
COc1ccc(CNC(=O)CN(c2ccccc2)S(=O)(=O)N(C)C)cc1	none
COCCNc1nc(Oc2cncc(Cl)c2)c2sccc2n1	none (no result: MazEF act)
CCCC(=O)Nc1ccc(C(=O)COC(=O)c2cc(C)oc2C)cc1	none
Cn1nc(C(=O)NC2CCCCC2)c2ccccc2c1=O	BoNT A protease inconclusive, Bead autofluor 21828
COc1ccc(CC(=O)NCc2n[nH]c(=S)n2-c2ccccc2OC)cc1	none
Cc1cc(C)c(S(=O)(=O)N(CC(=O)N2CCOCC2)C2CCCCC2)c(C)c1	none
COc1ccccc1-n1cc([C@@H]2C[C@H]3CN(c4ccccc4)C(=O)[C@]34CCCN24)cn1	BoNT A protease inconclusive, Bead autofluor 28945, Anthrax LF prot inconclusive, BoNT-F LC inh inconclusive
Cc1cc(C)n(C(=O)Cn2nc(C(F)F)cc2C)n1	Bead autofluor 21933
O=C(c1ccccc1)N1CCN(C(=O)c2ccccc2)CC1	none
C=CC(=O)NC(NC(=O)C=C)c1ccc(Br)cc1	BoNT A protease inconclusive, Bead autofluor 21256
Cc1ccc(OCc2nnc(SCC(=O)Nc3ccc4c(c3)OCO4)n2C)cc1	Bead autofluor 26293
CCN1CCC(O)(C(C(=O)OC)c2ccccc2)CC1 (centres undefined)	none
CCNC(=S)N/N=C/c1sc(N2CCCCC2)nc1-c1cccs1	BoNT A protease inconclusive, MazEF act 257, Anthrax LF prot inconclusive, BoNT-F LC inh inconclusive
Cn1c(NCCc2ccncc2)nc2cc(-c3cccc(C(F)(F)F)c3)sc2c1=O	none (no result: MazEF act)
Cc1ccc(S(=O)(=O)NCCOc2nc(N3CCOCC3)nc(N3CCOCC3)n2)cc1	Bead autofluor 21551
Cc1ccc(C(=O)NCc2nnc(SCC(=O)NC(C)c3ccccc3)n2C)cc1 (centres undefined)	none
O=C(O)CN1C(=O)C2(OCCCO2)c2ccccc21	Bead autofluor 23379
O=C(CSc1ccc([N+](=O)[O-])cc1)Nc1nnc(C2CC2)s1	none
COC(=O)c1ccc(CC(C(=O)c2ccccc2)N(C)C)cc1 (centres undefined)	MazEF act 53
CCn1c(SCC(=O)N/N=C/C=C\c2ccco2)nc2ccccc21	none
COc1ccccc1NC(=O)c1ccc(C(=O)Nc2ccccc2OC)nc1	MazEF act 53
COc1ccccc1C1c2ccc3ccccc3c2Oc2ncn(CCN(C)C)c(=N)c21 (centres undefined)	none
COc1ccc(C(=O)N(CN2CCCC2=O)c2ccccc2OC)cc1OC	Bead autofluor 23117
CCN(CC)c1ccc(/C=C/[N+](=O)[O-])cc1	BoNT A protease 65.9, Anthrax LF prot 35.1
COC(=O)COc1ccc(S(=O)(=O)Nc2ccc3c(c2)OCCO3)cc1Cl	Bead autofluor 20964
CC(C)C[C@H](NC(=O)[C@@H]1Cc2c([nH]c3ccccc23)C2c3ccccc3C(=O)N21)C(=O)N1CCC[C@@H]1C(=O)O (some centres undefined)	none
O=C(c1ccccc1F)c1cn(Cc2ccccc2)c2ccccc12	Bead autofluor 22262
COc1cc(N2CCCC2)c(OC)cc1/C=C(/C#N)c1cccc(F)c1	Bead autofluor 23531, BoNT-F LC inh 48
CCc1nc2c(OCc3ccc(Cl)cc3)cccn2c1N(C)C(=O)c1ccc(C)cc1	none (no result: MazEF act)
COc1ccc(C(=O)Nc2ccccc2-c2nnn(CC(=O)Nc3ccc4c(c3)OCCO4)n2)cc1	Bead autofluor 20699
O=C(Nc1nnc(-c2ccccc2)s1)c1cc(S(=O)(=O)N2CCOCC2)c(Cl)cc1Cl	BoNT A protease inconclusive, Bead autofluor 23535
Cc1cc(NC(=O)/C(C#N)=C/c2ccc(-c3ccc(SC(F)F)cc3)o2)n(-c2ccccc2)n1	MazEF act 405
Cc1cc(OCC(=O)OCC(=O)N2CCCCC2)ccc1Cl	none
CCOCCCNC(=O)/C(C#N)=C/c1ccc([N+](=O)[O-])o1	none
Cc1ccc(-n2c(CCC(=O)O)ccc2-c2cccs2)cc1	Bead autofluor 23564
